Test results reported in ChEMBL document CHEMBL3433997, “St. Jude Leishmania screening dataset” (2016).

Key:
Type in all cases: functional
[1] = molecular target: Solute carrier family 2, facilitated glucose transporter member 1 (Homo sapiens) (UniProt P11166); test: ST_JUDE_LEISH: Cytotoxicity at 2uM final concentration against transgenic Leishmania Mexicana promastigotes LmGLUT1 that are glucose transport deficient and complemented with the human glucose transporter GLUT1. Activity is measured by DNA content using SYBR green in vitro
[2] = molecular target: Hexose transporter 1 (Plasmodium falciparum) (UniProt O97467); test: ST_JUDE_LEISH: Cytotoxicity at 2uM final concentration against transgenic Leishmania Mexicana promastigotes LmPfHT that are glucose transport deficient and complemented with the Plasmodium falciparum hexose transporter. Activity is measured by DNA content using SYBR green in vitro
[3] = molecular target: Glucose transporter (Leishmania mexicana) (UniProt O61059); test: ST_JUDE_LEISH: Cytotoxicity at 2uM final concentration against transgenic Leishmania Mexicana promastigotes LmGT2 that are glucose transport deficient and complemented with the L. Mexicana glucose transporter 2. Activity is measured by DNA content using SYBR green in vitro

Chain of Solute carrier family 2, facilitated glucose transporter member 1 (Homo sapiens) (P11166 whole entry): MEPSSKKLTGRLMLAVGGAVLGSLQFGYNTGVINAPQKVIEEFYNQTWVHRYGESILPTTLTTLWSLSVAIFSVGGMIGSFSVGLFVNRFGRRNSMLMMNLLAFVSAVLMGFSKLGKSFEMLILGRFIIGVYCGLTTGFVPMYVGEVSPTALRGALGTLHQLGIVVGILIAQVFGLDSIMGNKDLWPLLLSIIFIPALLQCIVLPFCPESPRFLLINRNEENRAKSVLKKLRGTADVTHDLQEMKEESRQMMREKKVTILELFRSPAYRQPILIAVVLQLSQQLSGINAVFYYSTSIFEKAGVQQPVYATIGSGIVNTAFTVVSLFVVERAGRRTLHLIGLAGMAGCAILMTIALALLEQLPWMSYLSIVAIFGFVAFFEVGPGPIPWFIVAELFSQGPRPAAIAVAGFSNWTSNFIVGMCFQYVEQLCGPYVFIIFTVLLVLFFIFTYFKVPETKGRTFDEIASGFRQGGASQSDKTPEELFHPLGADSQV

SMILES | inhibition [1] | inhibition [2] | inhibition [3]
O=C(NCCCCN1CCC(c2ccc3c(c2OCCN2CCCC2)CCCC3)CC1)c1ccc(-c2ccc(C(F)(F)F)cc2)cc1 | 3.42% | 5.87% | 4%
CN(C)CCNC(=O)c1ccc2c(c1)n(C1CCN(S(=O)(=O)c3ccc(-c4ccccc4)cc3)CC1)c(=O)n2CC1CCCCC1 | -1.79% | -0.94% | -1.74%
CCC(C)c1ccc(NC(=O)Nc2ccnc3ccccc23)cc1 (centres undefined) | 2.93% | 6.23% | 2.25%
Cc1ccc(C(=O)Nc2ccc(C)c(OC3CCN(Cc4ccco4)C3)c2)cc1 (centres undefined) | 0.19% | 1.86% | 7.13%
CC[C@H](C)CNC(=O)c1ccnc(-c2cccc(CN3CCC(N4CCCC4)CC3)c2)c1 | 0.78% | -0.95% | 0.7%
CCN(CC)CCN(CCCc1ccc(-c2ccc(C(F)(F)F)cc2)cc1)C(=O)Cn1c(CCc2cccc(F)c2F)nc(=O)c2c1CCC2 | -2.04% | -0.48% | 6.62%
CCCCN(CCCC)/C(=N/c1cccc(Cl)c1Cl)Nc1ccc(C#N)cc1O | 3.21% | 2.13% | -4.06%
O=C(N[C@@H](CC1CCCCC1)C(=O)NCCN1CCOCC1)c1ccc(O)c(-c2ccc(Cl)c(Cl)c2)c1 | -0.52% | 1.41% | 0.27%
Cc1cccc2nc(-c3ccc(-c4ccc(CN5CCN(CCO)CC5)cc4)s3)[nH]c12 | 10.6% | 8.8% | 7.69%
Cc1ccc2[nH]c3c(NCCCN4CCOCC4)ncnc3c2c1 | 7.43% | -2.37% | 0.92%
COc1cc(-c2nnc(SCC(=O)Nc3cc(C)on3)n2C)cc(OC)c1O | 7.83% | 7.61% | 7.59%
Oc1ccc(CC2CCCN(c3nc(NCCCOc4ccccc4-c4ccccc4)nc(N4CCNCC4)n3)C2)cc1 (centres undefined) | -0.74% | -1.72% | -1.02%
CCCCN(Cc1cc(Cl)c(OC)c(OC)c1)c1ccc(C(O)(C(F)(F)F)C(F)(F)F)cc1 | 1.29% | 4.14% | -0.33%
CC(=O)Nc1ncc(C(=O)Nc2cccc(-c3ccc(-c4nc5cc(C(F)(F)F)ccc5[nH]4)cc3)c2)s1 | 2.37% | 0.89% | -0.63%
O=C(C=Cc1ccc(-c2ccccc2)cc1)N1CCC(CCN2CCC(c3c[nH]c4ccccc34)CC2)CC1 | 2.14% | 9.22% | -1.2%
CN(CCCCN)Cc1ccc(-c2ccc(Cl)cc2)cc1 | 21.7% | 19.1% | 10.5%
O=C(NC1CCCc2ccccc21)[C@@H]1CCCN1C(=O)c1ccc(O)c(-c2cccc([N+](=O)[O-])c2)c1 (some centres undefined) | 2.69% | 1.92% | 2.82%
Cc1[nH]c(C)c(-c2ccc(-c3ccc(OCC(F)(F)F)cc3)nc2)c(=O)c1Cl | 5.76% | 4.89% | 6.06%
CC(C)(CNC(=O)C1CCN(Cc2ccc(Cl)cc2)CC1)c1nc(-c2ccc(Cl)c(O)c2)c(-c2ccncc2)[nH]1 | 6.62% | 6.8% | 9.13%
Cc1cccc2nc(-c3ccc(-c4ccc(NC(=O)Nc5ccsc5)cc4)s3)[nH]c12 | 5.12% | 5.23% | 4.39%
CS(=O)(=O)Cc1ccc(Nc2nccc(N3CCCc4cc(NC(=O)Nc5cccc(C(F)(F)F)c5)ccc43)n2)cc1 | 9.54% | 15.9% | 2.08%
Cc1cccc2nc(-c3ccc(-c4ccc(CN5CCN(C6CCN(C)CC6)CC5)cc4)s3)[nH]c12 | 0.65% | 1.2% | -2.96%
CN(C)CCN(Cc1ccc(-c2ccc(CNCCc3ccccc3)cc2)nc1)C(=O)CCC1CCCC1 | 3.68% | 6.87% | 6.39%
O=C(NCCc1ccccc1)N(Cc1cccc(-c2ccc(CNC3CCCC3)cc2)c1)C1CCN(Cc2ccccc2)CC1 | 13.9% | 13.2% | 11.2%

SMILES | inhibition [1] | inhibition [2] | inhibition [3]
CCNc1cc(C(=O)N[C@@H](Cc2ccccc2)[C@H](O)CNC2(C)CCCCC2)cc(N2CCCCS2(=O)=O)c1 | 1.96% | -0.16% | -0.26%
O=C(Nc1cccc(OCCN2CCCC2)c1)Nc1ccc(Cl)c(Cl)c1 | 1.92% | 2.15% | 4.58%
COc1ccc(CCCCN2C(=O)C(c3ccccc3)(c3ccccc3)N=C2N)cc1 | 3.36% | 4.05% | 0.32%
Nc1nccc2ccc(-c3cccnc3)cc12 | 3.94% | 5.14% | 4.83%
CCCCN(CCCC)CC(O)c1cc(-c2ccc(Cl)cc2)nc2c(Cl)cc(Cl)cc12 (centres undefined) | 6.76% | 7.36% | 4.19%
COc1cc(OC)cc(-c2nnc(Sc3ccc(C#N)c([N+](=O)[O-])c3)n2C)c1 | 9.51% | 6.92% | 5.47%
COc1cc(C)cc(CN2CCC(Cc3ccccc3)CC2)c1O | 0.53% | 0.17% | 1.48%
O=C(/C=C/c1c(Cl)cccc1Cl)NC1CCC(CN2CCC(c3c[nH]c4ccncc34)CC2)CC1 (centres undefined) | 5.27% | 5.98% | 4.84%
COc1ccc2ncc(C#N)c(CCN3CCC(NCc4ccc5c(c4)OCCO5)CC3)c2c1 | 48.5% | 64.6% | 83.2%
COc1ccc2nc(-c3ccccc3)cc(N/N=C/c3ccc([N+](=O)[O-])o3)c2c1 | 15.9% | 10.5% | 10.3%
Fc1cc(Cl)ccc1Nc1ccnc2cc(I)ccc12 | 2.92% | 5.41% | 3.25%
Cc1[nH]c(C)c(-c2ccc(-c3ccc(F)cc3)nc2)c(=O)c1Br | 0.98% | 1.82% | 1.04%
COc1ccc2c(c1)Sc1ccccc1C(N1CCN(CCO)CC1)C2 (centres undefined) | 1.57% | 2.05% | 2.69%
COc1ccc(NC(=O)c2ccc(-c3nc(-c4ccc(Cl)cc4)cs3)cc2)cc1N1CCN(C)CC1 | 0.97% | 0.94% | 0.9%
CCN(CC)c1ccc(C(=O)Cn2ccc(=N)cc2)cc1 | 1.35% | -0.06% | 0.82%
O=C(Nc1ccc(C(F)(F)F)cc1)N[C@H]1CCN(CCCCCNC(=O)C2CC2c2ccc(Cl)c(Cl)c2)C1 (some centres undefined) | 3.36% | 2.73% | 2.17%
COc1cccc(NC(=O)CSc2nc(-c3ccccc3Cl)ns2)c1 | 5.33% | 4.86% | 6.13%
COc1cccc(C(=O)Nc2ccc(Nc3nc(C)cc(N(C)C)n3)cc2)c1 | 12.8% | 9.13% | 7.09%
COC(=O)c1ccc(-c2ccc(C(=O)NCC3CCN(c4nc(N)c5cc(OC)c(OC)cc5n4)CC3)cc2)cc1 | 4.1% | 4.23% | 2.11%
CCc1cccc(-n2c(=O)c3cccnc3n2CC(=O)NC2CCCC2)c1 | 3.43% | 12% | 4.05%
Oc1ccc(Nc2nc(NCc3ccccc3)c3ccccc3n2)cc1 | 30.1% | 27.1% | 10.6%
O=C(Nc1ccc(F)cc1F)NC1CCN(CCCCCNC(=O)C2CC2c2ccc(Cl)c(Cl)c2)CC1 (centres undefined) | 0.37% | 2.99% | 3.47%
CC(C)C[C@H](NC(=O)c1ccc(OCCN2CCOCC2)cc1)C(=O)N[C@H](/C=N/NC(=O)OC(C)(C)C)CCc1ccccc1 | 9.41% | 8.52% | 5.94%
N#Cc1ccc(-c2ccc(C(=O)NCCCCN3CCC(c4ccc5c(c4OCc4ccncc4)CCCC5)CC3)cc2)cc1 | 0.21% | 3.1% | 1.26%
